From ChEMBL document CHEMBL3988442, “University of Dundee, Small-Polar-MMV Screening Library” (2021)
Out of some 69,000 compounds screened, about 950 (1.4%) showed an effect of 50% or more. This excerpt belongs to a sample that is enriched for strong results.

Test system: Mycobacterium tuberculosis
Experiment: Cornell M. t heat shock assay; further: in the data most compounds retested in dose-response had high values
Type: functional, organism-based
Parameters: dose or concentration left out as unconfirmed

Compound | Percent Effect [%]
CN(CCc1ccccc1)Cc1nc2c(cnn2C)c(=O)[nH]1 | 14.44
COc1cc(C(=O)NS(=O)(=O)c2cccc(C#N)c2)cc(OC)c1Br | -8.929
CCNC(=O)c1cn(C(C)(C)C)c2ncccc12 | 35.45
O=C(NCc1ccccn1)c1cncc(C2CCCN2)n1 (stereo unspecified) | 2.609
CC(C)NC(=O)CN1CCC(c2cccc(F)c2)C1 (stereo unspecified) | -24.09
O=C(O)C(F)(F)F.c1cncc(N2CC[C@@H]3CN(CC4CC4)C[C@@H]3C2)c1 | -51.37
CCc1cc(NC2CCOCC2)n2nc(C)c(C)c2n1 | -7.332
O=C(CCc1ccsc1)NCC1CCN(C2CC2)C1 (stereo unspecified) | -16.29
O=C(O)C(F)(F)F.O=C1CC(c2cccnc2)C2(CCN(S(=O)(=O)C3CC3)CC2)N1 (stereo unspecified) | -6.88
O=C(O)C(F)(F)F.O=C(O)c1c(-c2cccnc2)ncc2c1CCN(CC1CCOC1)C2 (stereo unspecified) | -9.377
CCN1Cc2cc(F)ccc2N(C(=O)C2CCC2)CCC1=O | 57.03
Cn1cc(CN2Cc3c(cnn3C)C(COCC3CC3)C2)cn1.O=C(O)C(F)(F)F.O=C(O)C(F)(F)F (stereo unspecified) | -38.19
c1ccc(Cn2ccnc2CNC2CCCOc3ccccc32)cc1 (stereo unspecified) | 104.4
CCn1cc2c(n1)CN(CC1CC1)CC2COCC1CC1.O=C(O)C(F)(F)F (stereo unspecified) | 0.92
COCCN1CCC2(CC1)CN(C(=O)N(C)C)c1ccc(C)cc12.O=C(O)C(F)(F)F | -10.15
Cc1ccc(-n2cc(CN3CCOCC3)c(-c3cccc(C)c3)n2)cc1 | 101.4
Cc1noc(C)c1C(=O)N1Cc2ncn(C)c2C(COCC2CC2)C1.O=C(O)C(F)(F)F (stereo unspecified) | 16.79
Cl.Nc1ncc(-c2csc(NC(=O)C[C@H]3COCCN3)n2)cn1 | -19.35
Cn1ccc(C(=O)N2CCC[C@]3(C[C@@H](OCc4ccccn4)CO3)C2)n1.O=C(O)C(F)(F)F | -3.608
CC(OCC1CC1)C(=O)Nc1nccn1Cc1ccccc1 (stereo unspecified) | 81.58
O=C(O)C(F)(F)F.O=C1[C@H]2CN(C(=O)[C@H]3CCCO3)C[C@H]2CN1CCN1CCCC1 | -0.06274
c1ccc2oc(CN3CCCC3c3noc(C4CC4)n3)nc2c1 (stereo unspecified) | 17.43
COc1cccc(CC(=O)N2CC[C@@H]3[C@H](CC2)N(C)CCS3(=O)=O)c1.O=C(O)C(F)(F)F | 5.677

Compound | Percent Effect [%]
CC(NCCn1c(=O)oc2ccccc21)c1ccccn1 (stereo unspecified) | 5.47
CCCN1CCN(C(=O)Cn2nc(C(F)(F)F)c(Br)c2C2CC2)CC1 | -16.27
CC1CN(CC(=O)N2CCCC2)CCN1c1ccc2nncn2n1 (stereo unspecified) | 15.46
CC(C)c1nc(CSc2nnc(-c3cccs3)n2CC(N)=O)no1 | 87.51
O=C(NC[C@]12COC[C@H]1CN(Cc1cccnc1)C2)C1CCC1.O=C(O)C(F)(F)F.O=C(O)C(F)(F)F | 24.22
CC(C1CCN(Cc2ccccc2OC(F)F)CC1)N1CCOCC1 (stereo unspecified) | 90.2
Cc1ccc(N2CCC3(CCN(C(=O)c4ccnnc4)CC3)CC2)nn1.O=C(O)C(F)(F)F | -48.43
CN(C)c1cccc(CNC(=O)Nc2ccc3[nH]nnc3c2)n1 | -8.207
CC(C)c1nn(C)c(N(C)C)c1CNCc1ccccc1CO.Cl | 37.79
COc1nc2c(cc1C(=O)N(C)Cc1[nH]nc3c1CCC3)CCC2 | 0.3103
CC(C)[C@H](N)C(=O)N1CCCC(C2=Nc3ccccc3S(=O)(=O)N2)C1.Cl (stereo partly specified) | 13.38
CN(Cc1cccc(F)c1)C(=O)CS(=O)(=O)Cc1c(Cl)cccc1Cl | 25.49
Cc1nc2cc(=O)[nH]n2c(C)c1CC(=O)NC(C)C | -0.1861
CCOC(=O)Cc1csc(NC(=O)c2cc(=O)c(OC)c[nH]2)n1 | 26.29
CNC(=O)COC1COC2(CCN(Cc3cccnc3)CC2)C1.O=C(O)C(F)(F)F (stereo unspecified) | 22.59
CCC(C)NC(=O)Cn1ccc2c(C)nn(CC)c2c1=O (stereo unspecified) | -10.24
O=C(O)C(F)(F)F.O=C1COC2(CCN(S(=O)(=O)C3CC3)CC2)CN1c1cccnc1 | -24.7
COCCn1cc(C(=O)N2CCCC2c2cccc(F)c2)ccc1=O (stereo unspecified) | -4.621
O=C(O)C(F)(F)F.O=C(O)C(F)(F)F.O=C(O)C(F)(F)F.c1ccc(CN2CCC3(CC2)CCN(Cc2cccs2)C3)nc1 | -44.21
CCN(CC)c1ccc2ccc(C(=O)O)cn12 | 4.754
Cc1cccc(-c2nnn3c2COC(CNCc2nccs2)C3)c1.O=C(O)C(F)(F)F (stereo unspecified) | -29.09
CCN(CC)Cc1cn2c(n1)CN(C(=O)c1cnccn1)CC2.O=C(O)C(F)(F)F | -4.073
c1ccc(CCN2CCCC2c2cncc(Nc3nncs3)n2)cc1 (stereo unspecified) | 99.24

Compound | Percent Effect [%]
CCCC(O)CN1CCC(=O)N(Cc2ccccc2)Cc2ccccc21 (stereo unspecified) | 5.738
COCCNC(=O)c1ccc2ccc(N(C)CC3CC3)n2c1 | 24.26
CN(Cc1cn2c(n1)CN(c1ncc(F)cn1)CC2)Cc1ccco1.O=C(O)C(F)(F)F.O=C(O)C(F)(F)F | 8.494
Cc1cc(N(C)CCN(C)C)n2nc(C)cc2n1 | -8.3
Oc1cc(C2CCCN(Cc3cccs3)C2)nc(-c2ccccn2)n1 (stereo unspecified) | 99.87
Cn1ccnc1CN1CC[C@H]2CO[C@H](CNc3ncccn3)[C@H]2C1.O=C(O)C(F)(F)F.O=C(O)C(F)(F)F.O=C(O)C(F)(F)F | -17.85
CC(C)c1nn(C)c(Cl)c1CNCc1ccc2c(c1)OCO2.Cl | 15.25
c1ccc(O[C@H]2C[C@@H]3CN(Cc4cnccn4)C[C@@H]3C2)cc1 | -8.402
CS(=O)(=O)NC[C@]12COC[C@H]1CN(CC1CCCC1)C2.O=C(O)C(F)(F)F | -15.72
Cc1cc(NCc2cccnc2)n2nc(C)cc2n1 | 1.456
COc1ccc(CNC(C)c2ccccc2Cl)c(OC)c1OC.Cl (stereo unspecified) | -26.61
CCOCC1CN(C(=O)c2cscn2)Cc2cn(C)nc21.O=C(O)C(F)(F)F (stereo unspecified) | -37.83
Cc1cc2c(=O)n3c(nc2s1)CCN(Cc1c[nH]cn1)CC3.Cl | -21.28
Cc1cc(C)cc(Nc2nc(C)cc(=O)n2CC(=O)NC(C)C)c1 | 5.735
CCn1cc(CN(C)S(=O)(=O)c2cnn(CC)c2C)c(C)n1 | 95.67
O=C(CCc1ccsc1)NCC1CCN(c2ccccc2)C1 (stereo unspecified) | 105.9
O=C(Nc1c(N2CCCC2)cccc1N1CCCC1)c1ccccn1 | 104.6
COc1ccccc1[C@@H]1CN(Cc2ccc3nsnc3c2)C[C@H]1C(=O)O | -17.79
c1cc(-c2ccc3c(c2)CCC32CCNCC2)ccn1 | -56.04
NCC1CCCN(c2nc(-c3ccccc3)nc3c2CCNCC3)C1 (stereo unspecified) | 69.25
CC(C)c1nc(N2CCC(N3CCCCCC3)CC2)c2cnn(C)c2n1 | 94.23
O=C(NC1CC1)N1CCC2(CC1)C(=O)NCCN2Cc1ccccc1.O=C(O)C(F)(F)F | 5.553
O=C(O)C(F)(F)F.O=C([C@@H]1CCO[C@@H]2CCN(CCc3ccccc3)C[C@@H]21)N1CCCC1 | -24.53

Compound | Percent Effect [%]
CN(C)C[C@]12COC[C@H]1CN(C(=O)CCc1ccccc1)C2.O=C(O)C(F)(F)F | -31.23
CCN(CC)c1ccc(NS(=O)(=O)c2cnn(C)c2)cn1 | -23.7
CC(C)CN1CC[C@H](c2nnc(COc3ccc(F)cc3)o2)C1 | 15.46
CC(Cn1cccn1)NCc1csc(-c2ccccc2F)n1 (stereo unspecified) | 54.47
Cc1cccc(CN2CCCC2c2cccc(Nc3nccs3)n2)c1 (stereo unspecified) | 104
c1ccc(-c2nc(CNCCn3cccn3)cs2)nc1 | -25.33
O=C(O)C(F)(F)F.O=C(O)C(F)(F)F.c1cnn(CCCO[C@@H]2CC[C@H]3[C@H]2OCCN3CC2CC2)c1 | -27.44
Cc1nc2[nH]cnc(NCCN3CCOCC3)c-2n1 | -1.565
COCCN1CC[C@@H]2OC(COCC(=O)N3CCCC3)CC[C@@H]21.O=C(O)C(F)(F)F (stereo partly specified) | -19.46
COCCN1CCc2cc(C(=O)NC(C)C)c(NCC3CC3)nc2CC1.O=C(O)C(F)(F)F.O=C(O)C(F)(F)F | -25.1
Nc1nc(CN2CCCCC2Cn2cncn2)nc2ccccc12 (stereo unspecified) | -45.18
Cc1sc2c(C3CCNCC3)nc(Nc3cccc(F)c3)n2c1C.Cl | 26.64
O=C(O)C(F)(F)F.O=C(c1c[nH]cn1)N1CCC(F)(F)C2(CCN(c3cccc(F)c3)C2)C1 (stereo unspecified) | 53.67
CCCn1c(NCCc2ccccc2)nc2c(C)nn(C)c2c1=O | 22.06
COC1COC2(CCN(Cc3ccc(Cl)cc3)CC2)C1.O=C(O)C(F)(F)F (stereo unspecified) | -23.85
Cl.Cl.Clc1cccc(C[C@@H]2NCCC[C@@H]2Nc2cccc(Cl)c2)c1 | 105.7
CN(C(=O)C1CCOCC1)[C@@H]1CCC[C@@H](N2CCCC2)[C@@H]1O | 60.86
Cc1cc(NCc2cccc(C#N)c2)ccc1Br | -0.9935
Cl.Cn1ccnc1N1CCN(C(=O)Cc2ccc(Cl)cc2)CC1 | -26.02
O[C@@H]1CN(c2nc3ccccc3o2)CC[C@H]1c1ccc2c(c1)OCO2 | -10.34
CC(c1ccc(F)c(F)c1)N(C)CCS(=O)(=O)CCC(N)=O (stereo unspecified) | 53.46
COC(=O)c1cccc(CN(C)C(C)c2ccccn2)c1 (stereo unspecified) | -7.966
